Assay results taken from PubChem BioAssay AID540333 (Southern Research Specialized Biocontainment Screening …, 2011).
Screen size: about 10,000 compounds; about 320 (3.2%) were called active. What follows is part of a selection rich in actives, with near analogues and random picks from the rest. Unmarked numbers belong to inactive results. No stated cut-off is given here; in the data, active means CPE inhibition mostly above about 9.1% (no sharp cut-off); inactive means mostly below about 7.2%.

assay: antivirals protecting cells from dengue CPE – CPE readout, HTS (AID 540333); settings: Dengue virus CPE inhibition in host cells, at 20 µM; stronger effect = higher value

Structure (SMILES) | CPE inhibition
Cc1cccc(NC(=S)N2CCCCC2)c1 | 0.28%
COc1ccc([C@@H]2[C@@H]3C(=O)N(C(C)(C)C)C(=O)[C@@H]3[C@]3(C)C(=O)N(c4ccc(C)cc4)C(=O)N23)cc1 | inactive
CC(NC(=S)N1CCOCC1)c1ccccc1 (configuration not stated) | inactive
Cc1ccc(OCC(=O)Nc2cccc(S(=O)(=O)N3CCCCC3)c2)c([N+](=O)[O-])n1 | 0.73%
COc1ccc(NC(=O)C(c2cc3c(cc2[N+](=O)[O-])OCO3)N(C)c2ccccc2)cc1 (configuration not stated) | 1.73%
O=C(c1cccs1)N1N=C(c2ccccc2)CC1c1ccc(O)cc1 (configuration not stated) | 30.5% (active)
Cc1ccc(CCc2nnc(SCC(=O)Nc3ccccc3Cl)n2-c2ccccc2)o1 | 0.905%
COc1cc(C(=O)Nc2nc(-c3ccc(Cl)cc3)c(C)s2)ccc1OCC(=O)Nc1ccc(F)cc1 | 6.33%
COC(=O)c1cc(CNC(=O)c2ccc(O)c(Cl)c2)ccc1OC | 0.01%
CCCCNC(=O)CCCCC(=O)N/N=C/c1cccc(Cl)c1 | 0.96%
CCOc1ccc(Br)cc1CSC(=N)N | 13.3% (active)
CC(C)(C)NC(=O)C(c1cccs1)N(CC1CCCO1)C(=O)c1ccc(-c2ccccc2)[nH]1 (configuration not stated) | 28.6% (active)
COc1cc(/C=N/NC(=O)C2COc3ccccc3O2)cc(OC)c1OC (configuration not stated) | inactive
Cc1ccc(-c2cc(C(F)(F)F)c(C#N)c(=O)[nH]2)cc1 | 0.3%
COc1ccc2[nH]c(=O)c(CN(Cc3cccs3)C(=S)Nc3cccc(C)c3)cc2c1 | 9.5% (active)
Cc1cccc(NCCC#N)c1 | inactive
CC12CCC(C(=O)N(c3cccc(Cl)c3)C1=O)C2(C)C (configuration not stated) | inactive
CC[C@@]12C(=O)N(c3cccc(Br)c3)C(=O)N1[C@H](c1cccc(C)c1)[C@@H]1C(=O)N(Cc3ccccc3)C(=O)[C@@H]12 | 12.7% (active)
CC(=O)NN1C(=O)/C(=C/c2ccc(C(C)C)cc2)SC1=S | inactive
CCCOC(=O)c1ccc(NC(=O)c2cc(Cl)ccc2OC)cc1 | 0.345%
COc1ccc(NS(=O)(=O)c2ccc(N3CCOCC3)c(NC(=O)c3ccc(OC)cc3)c2)cc1 | inactive
CC(=O)Nc1ccc(NC(=O)COC(=O)C2(c3ccc(Cl)cc3)CCCC2)cc1 | 0.545%
Cc1ccc(CN2C(=O)C(CC(C)C)Nc3ncnc(N4CCN(c5ccccc5)CC4)c32)cc1 (configuration not stated) | 37.1% (active)

Structure (SMILES) | CPE inhibition
O=C(O)CSC(=S)N1CCCCC1 | 0.795%
C=CCNC(=S)N/N=C/c1ccc(N(CC)Cc2ccccc2)cc1 | 28.3% (active)
Cc1cc(OCCOCCN(C)C)ccc1Cl | 0.765%
CC(OC(=O)/C=C/c1ccco1)C(=O)Nc1cccc([N+](=O)[O-])c1 (configuration not stated) | 0.7%
NS(=O)(=O)c1cccc(NC(=O)CSc2ncc(C(F)(F)F)cc2Cl)c1 | 3.56%
O=S(=O)(Nc1ccc2ccccc2c1)c1ccccc1 | inactive
CC(C)CN(CC(C)C)C(=O)CCCC(=O)N(CC(C)C)CC(C)C | inactive
O=C(/C=C/c1ccc(-c2ccccc2[N+](=O)[O-])o1)c1ccccc1 | 3.25%
O=S(=O)(c1ccc(F)cc1)N1CCN(C(=S)NCc2ccco2)CC1 | 0.8%
O=C(CNC(=O)c1cccc(Cl)c1)N/N=C/C=C/c1ccccc1 | 0.175%
CCOc1ccccc1NC(=O)c1cc(C(=O)c2cc(OC)ccc2O)coc1=N | inactive
CCN(Cc1ccccc1)C(=O)C1CCN(CC2CC=CCC2)CC1 (configuration not stated) | inactive
O=C(/C=C/c1ccc(Cl)cc1Cl)NCCSCc1ccccc1 | 0.45%
CC1CCC(=NNc2ccc(C(F)(F)F)cc2[N+](=O)[O-])CC1 (configuration not stated) | 0.085%
Cc1cccc(Oc2nc3ccccn3c(=O)c2/C=C(\C#N)C(=O)NC2CCS(=O)(=O)C2)c1 (configuration not stated) | 1.43%
CCCCCCCNC(=O)C1(CC2CC(c3cccc(Br)c3)=NO2)CCN(C(=O)Cc2ccc(F)cc2)CC1 (configuration not stated) | 21.7% (active)
CCOc1ccc(/C(O)=C2/C(=O)C(=O)N(CC3CCCO3)C2c2cccs2)cc1 (configuration not stated) | 0.87%
COC(=O)Cc1ccc2sc(-c3ccccc3)nc2c1 | inactive
Cc1cccn2c(=O)c(/C=C(\C#N)C(=O)NCc3ccco3)c(N3CCC(C(N)=O)CC3)nc12 | 0.26%
COc1cc(C(=O)NC(=S)NC(C)C)cc(OC)c1OC | inactive
CCCCCCCNC(=O)C1(CC2CC(c3cccc(Br)c3)=NO2)CCN(C(=O)C2(C)CC2)CC1 (configuration not stated) | 2.1%
CC(Sc1nc(N)c2c3c(sc2n1)CSC(C)(C)C3)C(=O)Nc1ccccc1 (configuration not stated) | 6.62%
Cc1ccc(-c2csc3nc(SCC(N)=O)n(Cc4ccccc4)c(=O)c23)cc1 | 12% (active)

Structure (SMILES) | CPE inhibition
CC(=O)c1cccc(NC(=O)CCCOc2ccc(C)cc2)c1 | inactive
FC(F)Oc1ccc(NC(=S)NCc2ccccc2)cc1 | inactive
CC(C)Cc1nc(Nc2ccc(S(=O)(=O)N3CCCC3)cc2)c2nnn(Cc3ccccc3)c2n1 | 19.9% (active)
C=CCn1c(C)cc(C(=O)COC(=O)[C@@H](NC(=O)c2ccccc2Cl)C(C)C)c1C | inactive
CCC1Nc2ncnc(N3CCOCC3)c2N(Cc2ccc(Cl)cc2)C1=O (configuration not stated) | 0.26%
O=C(COC(=O)c1cccc(NS(=O)(=O)c2ccc(F)c(F)c2)c1)NC(=O)NC1CCCCC1 | 3.8%
COc1ccc(CNC(=O)COC(=O)C2CCC(C(C)(C)C)CC2)cc1 (configuration not stated) | 24.9% (active)
O=C1c2cccc3cccc(c23)C(=O)N1CCN1CCN(CC(O)COc2ccc3ccccc3c2)CC1 (configuration not stated) | inactive
COc1cc(CNn2cn[nH]c2=S)cc(Cl)c1OCc1ccc(F)cc1 | inactive
COc1ccccc1NCc1ccc([N+](=O)[O-])s1 | inactive
COc1ccccc1CNC(=O)C(NS(=O)(=O)c1ccc2c(c1)OCCO2)C(C)C (configuration not stated) | inactive
O=C(NN1C(=O)/C(=C\c2cccnc2)SC1=S)C(c1ccccc1)c1ccccc1 | inactive
O=C(CN1CCCCCCC1)N/N=C/c1ccccc1F | 0.805%
Cc1ccc(S(=O)(=O)c2c(C(=O)c3ccccc3)cnc3cc4c(cc23)OCCO4)cc1 | 13.2% (active)
COc1ccc(Cc2nnc(NC(=O)CSc3ccc(C)cc3)s2)cc1 | 0.25%
CC(C)c1ccccc1NC1=CC(=O)CC(C)(C)C1 | 1.06%
COc1ccc(C(=O)n2cc(C(=O)c3cc(C)ccc3O)cn2)cc1OC | 14.3% (active)
O=C(NC(=S)N1CCN(c2ccc([N+](=O)[O-])cc2)CC1)c1ccccc1F | 1.42%
COC(=O)c1c(NC(=O)COC(=O)[C@@H](NS(=O)(=O)c2ccccc2)C(C)C)sc2c1CCC2 | 24% (active)
CNC(=O)CSc1nnc(SCCC(=O)O)s1 | 0.415%
CCN1C(=O)[C@H]2[C@@H](c3ccc(C)cc3)N3C(=O)N(c4ccc(OC)cc4)C(=O)[C@@]3(CC)[C@H]2C1=O | 0.62%
S=C(Nc1ccc(Oc2ccccc2)cc1)NC1CCCCCC1 | 0.02%
O=C(NNc1ccccc1Cl)C(O)(c1cccc(C(F)(F)F)c1)c1cccc(C(F)(F)F)c1 | 20.4% (active)

Structure (SMILES) | CPE inhibition
O=C([O-])c1ccc(-[n+]2c(-c3ccccc3)cc(-c3ccccc3)cc2-c2ccccc2)cc1 | 10.2% (active)
N#C/C(=C\c1cccn1-c1ccccc1)C(=O)NC1CCCCC1 | 2.54%
O=C(/C=C/c1cccc(Cl)c1)NCc1ccncc1 | 0.12%
CC(C)/C=N/NC(=O)c1cccc(N2CCCC2=O)c1 | 0.335%
O=C(CSc1nc2ccccc2[nH]1)Nc1ccc2c(c1)CCC2 | 2.09%
CCCCCCNC(=O)CC(NS(=O)(=O)c1ccc(OC)cc1)C(C)C (configuration not stated) | 0.025%
COCCNC(=O)CCCC(=O)NCCOC | inactive
Cc1cc(C(=O)COc2ccc(C#N)cc2)c(C)n1-c1ccc2c(c1)OCO2 | 9.11%
O=C(c1cccc(NS(=O)(=O)c2ccc(F)c(F)c2)c1)N1CCN(Cc2ccccc2)CC1 | inactive
C=CCC(C(=O)Oc1c(C(C)(C)C)cc(C)cc1C(C)(C)C)c1ccccc1 (configuration not stated) | 12.5% (active)
CCCCNC(=O)c1onc(CSc2ccccn2)c1C(=O)NCCCC | 1.85%
Cc1ccccc1N=Cc1cc2c(cc1O)OC(N)=C(C#N)C2c1ccccc1 (configuration not stated) | 0.055%
CCOc1ccc(-c2cn(-c3cccc(SC)c3)c(=O)[nH]2)cc1 | 0.42%
Cc1cc(C)nc(NC(=NCCc2c[nH]c3ccccc23)NC(=O)Nc2ccccc2)n1 | 13.5% (active)
CCn1c(SCC(=O)N/N=C/c2c[nH]c3ccccc23)nnc1-c1ccc(Cl)cc1 | 1.47%
S=C(Nc1ccc(Br)cc1)NC1CCCCC1 | 4.99%
Cc1ccc2[nH]c(=O)c(CN(Cc3cccs3)C(=S)NCC3CCCO3)cc2c1 (configuration not stated) | 0.245%
COc1cccc(-c2c(-c3cc(OC)cc(OC)c3)n(C)c3ccc(-c4cccc5[nH]ccc45)cc23)c1 | 4.01%
O=[N+]([O-])c1cccc(C(=S)N2CCN(c3ccccc3)CC2)c1 | 0.055%
Cc1ccc(NC(=S)c2ccccc2)cc1 | inactive
CCOCCCNC(=O)/C(C#N)=C/c1ccc(-c2ccc(S(=O)(=O)N3CCOCC3)cc2)o1 | 0.33%
CCC[C@@H](NS(=O)(=O)c1ccc(C)cc1)C(=O)Oc1ccc2c3c(c(=O)oc2c1)CCC3 | inactive
COc1ccccc1CNC(=O)C(Cc1c[nH]c2ccccc12)NC(=O)OCc1ccccc1 (configuration not stated) | 6.32%
